According to PubChem BioAssay AID1159580 (chemical genetic matrix, 2015):
About 2,000 (36%) of roughly 5,500 compounds were called active. About 18% were inconclusive and are not listed. Rule as the data show it: active = normalized growth mostly below about 0.91 (no sharp cut-off); inconclusive = no clear call, values can overlap the other calls; inactive = mostly above about 0.92. The list shows a part of the results.

Experiment: chemical genetic growth profiling, strain panel (AID 1159580);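 also: tested at 20 µM; growth read once vehicle control cultures reached saturation at 30 °C; 1 = growth at the plate median or of vehicle wells; lower values mean less growth of the strain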
Settings: growth OD
[1] = S. cerevisiae deletion strains, locus YMR307W, strain GAS1, hits give low values
[2] = S. cerevisiae deletion strains, locus YJL095W, strain BCK1, hits give low values

Measured: normalized growth

NC/C=C\C(=O)O
inactive: S. cerevisiae deletion strains, locus YAL013W, strain DEP1, hits give low values 1 | S. cerevisiae deletion strains, locus YAL040C, strain CLN3, hits give low values 0.994 | S. cerevisiae deletion strains, locus YER002W, strain NOP16, hits give low values 1.01 | S. cerevisiae deletion strains, locus YGR229C, strain SMI1, hits give low values 1.02 | [1] 1 | S. cerevisiae deletion strains, locus YNL175C, strain NOP13, hits give low values 1 | S. cerevisiae deletion strains, locus YNL197C, strain WHI3, hits give low values 0.985 | S. cerevisiae deletion strains, locus YNL224C, strain SQS1, hits give low values 0.993 | S. cerevisiae deletion strains, locus YOR083W, strain WHI5 (second series), hits give low values 1.02

CCC(C)c1cnc(CC(C)C)c(=O)n1O (centres undefined)
active: S. cerevisiae deletion strains, locus YDL035C, strain GPR1, hits give low values 0.818 | S. cerevisiae deletion strains, locus YDL185W, strain tfp1, hits give low values 0.231 | S. cerevisiae deletion strains, locus YDR162C, strain NBP2, hits give low values 0.545 | S. cerevisiae deletion strains, locus YEL061C, strain CIN8, hits give low values 0.846 | S. cerevisiae deletion strains, locus YGL078C, strain dbp3, hits give low values 0.87 | S. cerevisiae deletion strains, locus YHR129C, strain ARP1, hits give low values 0.894 | S. cerevisiae deletion strains, locus YIL125W, strain kgd1, hits give low values 0.815 | S. cerevisiae deletion strains, locus YJR043C, strain POL32, hits give low values 0.645 | S. cerevisiae deletion strains, locus YJR075W, strain HOC1, hits give low values 0.837 | S. cerevisiae deletion strains, locus YKL068W, hits give low values 0.864 | S. cerevisiae deletion strains, locus YKL085W, strain MDH1 (second series), hits give low values 0.771 | S. cerevisiae deletion strains, locus YKL085W, strain MDH1, hits give low values 0.771 | [1] 0.534 | S. cerevisiae deletion strains, locus YNL271C, strain bni1, hits give low values 0.78 | S. cerevisiae deletion strains, locus YNL298W, strain CLA4, hits give low values 0.708 | S. cerevisiae deletion strains, locus YNL322C, strain KRE1, hits give low values 0.579 | S. cerevisiae deletion strains, locus YPL055C, strain LGE1, hits give low values 0.548 | S. cerevisiae deletion strains, locus YPL241C, strain CIN2, hits give low values 0.717 | S. cerevisiae deletion strains, locus YPR141C, strain kar3, hits give low values 0.844 | S. cerevisiae strains, strain wild type, hits give low values 0.275
inactive: S. cerevisiae deletion strains, locus YBR021W, strain FUR4, hits give low values 1.01 | S. cerevisiae deletion strains, locus YBR229C, strain ROT2, hits give low values 1.01 | S. cerevisiae deletion strains, locus YCL029C, strain bik1, hits give low values 1.02 | S. cerevisiae deletion strains, locus YDL074C, strain BRE1, hits give low values 0.876 | S. cerevisiae deletion strains, locus YDL101C, strain DUN1, hits give low values 1.02 | S. cerevisiae deletion strains, locus YDL134C, strain PPH21, hits give low values 1.04 | S. cerevisiae deletion strains, locus YDL192W, strain arf1, hits give low values 0.933 | S. cerevisiae deletion strains, locus YDR101C, strain arx1, hits give low values 0.993 | S. cerevisiae deletion strains, locus YDR318W, strain mcm21, hits give low values 1.03 | S. cerevisiae deletion strains, locus YDR388W, hits give low values 1.02 | S. cerevisiae deletion strains, locus YDR502C, strain sam2, hits give low values 0.967 | S. cerevisiae deletion strains, locus YER110C, hits give low values 1.02 | S. cerevisiae deletion strains, locus YER155C, strain BEM2, hits give low values 1.01 | S. cerevisiae deletion strains, locus YER167W, strain BCK2, hits give low values 0.998 | S. cerevisiae deletion strains, locus YGL086W, strain mad1, hits give low values 0.946 | S. cerevisiae deletion strains, locus YGL248W, strain PDE1, hits give low values 1.04 | S. cerevisiae deletion strains, locus YGR078C, strain PAC10, hits give low values 0.905 | S. cerevisiae deletion strains, locus YGR135W, strain pre9, hits give low values 0.977 | S. cerevisiae deletion strains, locus YGR252W, strain gcn5, hits give low values 1.1 | S. cerevisiae deletion strains, locus YHR079C, strain IRE1 (second series), hits give low values 1.02 | S. cerevisiae deletion strains, locus YHR094C, strain hxt1, hits give low values 1.01 | S. cerevisiae deletion strains, locus YHR200W, strain rpn10, hits give low values 0.961 | S. cerevisiae deletion strains, locus YIL066C, strain RNR3, hits give low values 0.994 | S. cerevisiae deletion strains, locus YIL073C, strain SPO22, hits give low values 1.18 | S. cerevisiae deletion strains, locus YIR030C, strain dcg1, hits give low values 1.01 | [2] 0.981 | S. cerevisiae deletion strains, locus YJL134W, strain LCB3, hits give low values 0.993 | S. cerevisiae deletion strains, locus YJL168C, strain set2, hits give low values 1.02 | S. cerevisiae deletion strains, locus YJL187C, strain SWE1 (second series), hits give low values 1.01 | S. cerevisiae deletion strains, locus YKL009W, strain mrt4, hits give low values 0.936 | S. cerevisiae deletion strains, locus YKR001C, strain vps1, hits give low values 0.963 | S. cerevisiae deletion strains, locus YLR039C, strain RIC1, hits give low values 0.771 | S. cerevisiae deletion strains, locus YLR058C, strain SHM2, hits give low values 1.02 | S. cerevisiae deletion strains, locus YLR102C, strain apc9, hits give low values 1.02 | S. cerevisiae deletion strains, locus YLR262C, strain YPT6, hits give low values 0.806 | S. cerevisiae deletion strains, locus YLR268W, strain sec22, hits give low values 1.01 | S. cerevisiae deletion strains, locus YLR371W, strain rom2, hits give low values 1.04 | S. cerevisiae deletion strains, locus YLR418C, strain cdc73, hits give low values 0.991 | S. cerevisiae deletion strains, locus YML016C, strain PPZ1, hits give low values 1.01 | S. cerevisiae deletion strains, locus YML032C, strain rad52, hits give low values 1.01 | S. cerevisiae deletion strains, locus YML124C, strain tub3, hits give low values 1.02 | S. cerevisiae deletion strains, locus YMR078C, strain ctf18, hits give low values 1.01 | S. cerevisiae deletion strains, locus YMR223W, strain ubp8, hits give low values 1.01 | S. cerevisiae deletion strains, locus YNL067W, strain RPL9B, hits give low values 0.955 | S. cerevisiae deletion strains, locus YNL153C, strain GIM3, hits give low values 0.881 | S. cerevisiae deletion strains, locus YNL233W, strain BNI4, hits give low values 0.969 | S. cerevisiae deletion strains, locus YNL250W, strain rad50, hits give low values 0.906 | S. cerevisiae deletion strains, locus YNL307C, strain MCK1, hits give low values 1.02 | S. cerevisiae deletion strains, locus YNR052C, strain pop2, hits give low values 1.03 | S. cerevisiae deletion strains, locus YOL006C, strain TOP1, hits give low values 1.21 | S. cerevisiae deletion strains, locus YOL012C, strain htz1 0.477 | S. cerevisiae deletion strains, locus YOL147C, strain pex11, hits give low values 1 | S. cerevisiae deletion strains, locus YOR061W, strain CKA2, hits give low values 0.997 | S. cerevisiae deletion strains, locus YOR069W, strain VPS5, hits give low values 0.998 | S. cerevisiae deletion strains, locus YOR136W, strain idh2, hits give low values 1.03 | S. cerevisiae deletion strains, locus YOR144C, strain elg1, hits give low values 1.01 | S. cerevisiae deletion strains, locus YOR184W, strain ser1, hits give low values 0.957 | S. cerevisiae deletion strains, locus YOR316C, strain cot1, hits give low values 1.03 | S. cerevisiae deletion strains, locus YPR119W, strain clb2, hits give low values 1.01 | S. cerevisiae deletion strains, locus YPR163C, strain tif3, hits give low values 1.02 | S. cerevisiae deletion strains, locus YPR167C, strain met16, hits give low values 1.01 | S. cerevisiae deletion strains, strain wtn01, hits give low values 0.902

CC(C)c1c(CN(C)C(C)Cc2ccccc2)n(C)n(-c2ccccc2)c1=O (centres undefined)
inactive: S. cerevisiae deletion strains, locus YHR030C, strain SLT2, hits give low values 0.997 | S. cerevisiae deletion strains, locus YHR079C, strain IRE1, hits give low values 1.01 | [2] 0.992 | S. cerevisiae deletion strains, locus YJR066W, strain TOR1, hits give low values 0.938 | S. cerevisiae deletion strains, locus YLR113W, strain HOG1, hits give low values 1.01 | S. cerevisiae deletion strains, locus YNL183C, strain NPR1, hits give low values 0.935 | S. cerevisiae deletion strains, locus YOR231W, strain MKK1, hits give low values 1 | S. cerevisiae deletion strains, locus YPL256C, strain CLN2, hits give low values 0.971
